The values below come from PubChem BioAssay (Tox21).

A number with no mark means an inactive call. Records with an inconclusive call do not appear. The source made the active and inactive calls. Unless noted, calls follow the shape of the dose curve; as a rule, active = well fitted curve in the direction sought with a large enough effect in the repeat runs; inconclusive = weak or mixed curves; inactive = no such curve, though single readings can be large; an effect the other way counts as inactive or inconclusive.

Test [1] in a line: qHTS assay to identify small molecule agonists of the sonic hedgehog signaling (Shh) pathway (AID 1259368; calls by dose curve;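 also: NIH/3T3-derived 3T3Gli1-Luc cells carrying a stable Gli1-driven firefly luciferase reporter; series mostly up to about 92 µM; nearly all actives have a fitted effect of over 15% in size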). The essentials: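 Luminescence was read after 30 min at room temperature with luciferase reagent. Before that, 3T3Gli1-Luc cells (NIH/3T3 clone, stable Gli1-Luc reporter; 2,000/well) were exposed to compounds for 24 hr at 37C, 5% CO2, compounds being added 4 hr post-plating.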

Test [2] can be described thus: qHTS assay to identify small molecule antagonists of the sonic hedgehog signaling (Shh) pathway (AID 1259369; calls by dose curve; also: nearly all actives have a fitted effect of over 45% in size; also: potency is read from the fitted curve at half-maximal effect). The method in brief:
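Antagonist mode: compound added to 3T3 Gli1-Luc cells followed by conditioned-medium stimulation, 24 h at 37 C, 5% CO2. Inhibition taken as loss of Gli1-driven luciferase luminescence.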

For test [3], the target named is Estrogen receptor beta (Homo sapiens) (UniProt Q92731). The experiment in a line: qHTS assay to identify small molecule agonists of the estrogen receptor beta (ER-beta) signaling pathway (AID 1259377; active = well fitted activation curve with a large enough effect in the signal ratio in the repeat runs, not every such curve was filed as active; the % refers to the signal ratio). The essentials: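 Screening used GripTite ER-beta-UAS-bla cells held in 2% charcoal-stripped FBS medium. After overnight (16 hr) compound incubation at 37C, beta-lactamase activity was detected with a FRET substrate by fluorescence.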

Test [4] has the same target. The experiment in a line: qHTS assay to identify small molecule antagonists of the estrogen receptor beta (ER-beta) signaling pathway (AID 1259378; active = well fitted inhibition curve with a large enough effect in the signal ratio in the repeat runs, not every such curve was filed as active; the % refers to the signal ratio). The method in brief:
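ER-beta-UAS-bla HEK293T (GripTite) cells in 2% charcoal-stripped FBS medium were preincubated 6 hr at 37C, dosed with compound, then stimulated with 1 nM E2 (final) for 16 hr; beta-lactamase reporter read by B/G FRET fluorescence after 2 hr substrate loading.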

Test [5] can be described thus: qHTS assay to identify small molecule agonists of the androgen receptor (AR) signaling pathway in the presence of an antagonist - cell viability counter screen (AID 1259379).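 Also: MDA-kb2 human breast cancer cells carrying an MMTV luciferase reporter; series mostly up to about 92 µM; nearly all actives have a fitted effect of over 25% in size.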 The method in brief:
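Cytotoxicity counter-screen run in the same wells as the nilutamide-challenged (3.0 µM final) AR agonist assay in MDA-kb2 cells. Compounds tested at 15 concentrations for 16 h, 37 °C without CO2; CellTiter-Fluor fluorescence read.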

A short description of test [6]: qHTS assay to identify small molecule agonists of the estrogen receptor beta (ER-beta) signaling pathway - cell viability counter screen (AID 1259380). Also: nearly all actives have a fitted effect of over 30% in size. The essentials:
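Cell viability counter screen: CellTiter-Glo luminescence (30 min, room temperature) measured in the same wells as the beta-lactamase readout, after 16 hr compound exposure at 37C of ER-beta-bla HEK293T cells in 2% charcoal-stripped FBS medium.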

A short description of test [7]: qHTS assay to identify small molecule antagonists of the estrogen receptor beta (ER-beta) signaling pathway - cell viability counter screen (AID 1259382). Also: series mostly up to about 92 µM; nearly all actives have a fitted effect of over 55% in size. The method in brief:
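Cytotoxicity was measured in the same wells by CellTiter-Glo luminescence after 30 min at room temperature. Cells were ER-beta-bla HEK293T in charcoal-stripped serum, given compound together with 1 nM E2 and incubated 16 h at 37C.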

Test [8] can be described thus: qHTS assay to identify small molecule agonists or antagonists of the thyroid stimulating hormone receptor (TSHR) signaling pathway - wild type cell line counter screen (AID 1259384; calls by dose curve). The essentials: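 Wild-type HEK293 cells were plated 18 h at 37 C/5% CO2, pin-dosed with compound plus Ro20-1724 medium, held 30 min at room temperature, then given cAMP-d2 and anti-cAMP-cryptate; fluorescence was read after 1 h. Fifteen concentrations, triplicate.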

The target in test [9] is Thyrotropin receptor (Homo sapiens) (UniProt P16473). The experiment in a line: qHTS assay to identify small molecule antagonists of the thyroid stimulating hormone receptor (TSHR) signaling pathway (AID 1259385; calls by dose curve; also: nearly all actives have a fitted effect of over 20% in size). The method in brief: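 TSHR-HEK293 cells were plated and held 18 h at 37C/5% CO2, then given compound plus Ro20-1724 and stimulated with TSH at 1.5 ng/mL final. After 30 min at room temperature, cAMP was detected with cAMP-d2/anti-cAMP-cryptate (1 h) by fluorescence.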

Test [10] in a line: qHTS assay to identify small molecule agonists of the estrogen receptor alpha (ER-alpha) signaling pathway in the presence of an antagonist - cell viability counter screen (AID 1259386). Also: series mostly up to about 92 µM; nearly all actives have a fitted effect of over 30% in size. The essentials: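 Compounds tested at 15 concentrations for 22 h at 37C alongside 10.0nM (final) ICI-182,780 antagonist, in VM7Luc4E2 cells grown in phenol red-free, charcoal-stripped medium. Viability read by CellTiter-Fluor fluorescence after 1 h reagent incubation.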

Test [11] is described as follows: qHTS assay to identify small molecule antagonists of the progesterone receptor (PR) signaling pathway - cell viability counter screen (AID 1346798). Also: series mostly up to about 92 µM; nearly all actives have a fitted effect of over 50% in size. The essentials:
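Measures cytotoxicity in parallel with the PR antagonist reporter read: HEK293T PR-UAS-bla cells get compound and R5020 for 16 hr, and remaining viable cells are quantified by CellTiter-Glo luminescence.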

The nature of test [12]: qHTS assay to identify small molecule agonists of the progesterone receptor (PR) signaling pathway - cell viability counter screen (AID 1346799; calls by dose curve; also: nearly all actives have a fitted effect of over 45% in size). The essentials: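 Using the same plates as the PR reporter screen, HEK293T PR-UAS-bla cells received compounds for 16 hr at 37C and were then lysed with CellTiter-Glo; luminescence was read 30 min later at room temperature.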
Test [13] is described as follows: qHTS assay to identify small molecule antagonists of the TGF-beta/Smad signaling pathway - cell viability counter screen (AID 1346824). Also: nearly all actives have a fitted effect of over 50% in size. The method in brief:
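SBE-bla HEK 293T cells were plated overnight at 37 C, then given compounds in DMSO plus TGF-beta1 (added as 0.25 ng/mL solution) for 5 hr. After the bla read, CellTiter-Glo was added to the same wells and luminescence read after 30 min at room temperature.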

A short description of test [14]: qHTS assay to identify small molecule agonists of the TGF-beta/Smad signaling pathway - cell viability counter screen (AID 1346829). Also: top concentration of the series differs between compounds; nearly all actives have a fitted effect of over 45% in size. The essentials: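 Tox21 qHTS format: SBE-bla HEK 293T cells treated with DMSO-dissolved compounds for 5 hr; CellTiter-Glo luminescence after 30 min at room temperature.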
The nature of test [15]: qHTS assay to identify small molecule agonists of the TGF-beta/Smad signaling pathway (AID 1346859; active = well fitted activation curve with a large enough effect in the signal ratio in the repeat runs, not every such curve was filed as active; the % refers to the signal ratio; also: series mostly up to about 77 µM). The essentials:
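Beta-lactamase reporter activity downstream of Smad binding elements was measured in stably transfected HEK 293T cells; compounds were incubated for 5 hr, substrate for 2 hr at room temperature.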

Test [16] has as its target Progesterone receptor (Homo sapiens) (UniProt P06401). Put plainly: qHTS assay to identify small molecule agonists of the progesterone receptor (PR) signaling pathway (AID 1346784; calls by dose curve; also: nearly all actives have a fitted effect of over 30% in size). The essentials: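 Seed PR-UAS-bla HEK 293T cells (2% charcoal-stripped FBS), incubate 6 hr at 37C; add compounds in DMSO, 16 hr at 37C; add LiveBLAzer B/G substrate, 2 hr RT; read fluorescence intensity.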

Test [17] shares this target. The experiment in a line: qHTS assay to identify small molecule antagonists of the progesterone receptor (PR) signaling pathway (AID 1346795; active = well fitted inhibition curve with a large enough effect in the signal ratio in the repeat runs, not every such curve was filed as active; the % refers to the signal ratio). The method in brief: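 Screening used a GripTite HEK293T line with PR-responsive UAS-beta-lactamase. Cells were challenged with compound in the presence of 1 nM R5020 final for 16 hr at 37C; B/G FRET substrate, 2 hr room temperature, fluorescence.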

Test [18] concerns the target Estrogen receptor (Homo sapiens) (UniProt P03372). Put plainly: qHTS assay to identify small molecule agonists of the estrogen receptor alpha (ER-alpha) signaling pathway in the presence of an antagonist (AID 1259383; calls by dose curve; also: top concentration of the series differs between compounds; nearly all actives have a fitted effect of over 15% in size). The method in brief:
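Agonist-mode confirmation run in the presence of 10.0nM (final) ICI-182,780 antagonist. The reporter was ERE-driven luciferase in VM7Luc4E2 cells, grown in charcoal-stripped serum. Cells were exposed to 15-concentration compound series for 22hr, then ONE-Glo luminescence was read.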

The target of test [19] is Thyrotropin-releasing hormone receptor (Homo sapiens) (UniProt P34981). The experiment in a line: qHTS assay to identify small molecule antagonists of the thyrotropin-releasing hormone receptor (TRHR) signaling pathway (AID 1346877; active = well fitted inhibition curve with a large enough effect in the repeat runs, not every such curve was filed as active; also: series mostly up to about 51 µM). The method in brief: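 Antagonist mode: after a 5 min room-temperature compound exposure, cells were stimulated with 1 nM (final) TRH. Dye-loaded TRHR-HEK293 cells were used, and calcium-dependent fluorescence was followed for 3 min, with 15-point titrations run in triplicate.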
% is scaled to controls: 0 for no effect and ±100 for the full control effect.

Sequence of Thyrotropin receptor (Homo sapiens) (P16473 whole entry, looked up): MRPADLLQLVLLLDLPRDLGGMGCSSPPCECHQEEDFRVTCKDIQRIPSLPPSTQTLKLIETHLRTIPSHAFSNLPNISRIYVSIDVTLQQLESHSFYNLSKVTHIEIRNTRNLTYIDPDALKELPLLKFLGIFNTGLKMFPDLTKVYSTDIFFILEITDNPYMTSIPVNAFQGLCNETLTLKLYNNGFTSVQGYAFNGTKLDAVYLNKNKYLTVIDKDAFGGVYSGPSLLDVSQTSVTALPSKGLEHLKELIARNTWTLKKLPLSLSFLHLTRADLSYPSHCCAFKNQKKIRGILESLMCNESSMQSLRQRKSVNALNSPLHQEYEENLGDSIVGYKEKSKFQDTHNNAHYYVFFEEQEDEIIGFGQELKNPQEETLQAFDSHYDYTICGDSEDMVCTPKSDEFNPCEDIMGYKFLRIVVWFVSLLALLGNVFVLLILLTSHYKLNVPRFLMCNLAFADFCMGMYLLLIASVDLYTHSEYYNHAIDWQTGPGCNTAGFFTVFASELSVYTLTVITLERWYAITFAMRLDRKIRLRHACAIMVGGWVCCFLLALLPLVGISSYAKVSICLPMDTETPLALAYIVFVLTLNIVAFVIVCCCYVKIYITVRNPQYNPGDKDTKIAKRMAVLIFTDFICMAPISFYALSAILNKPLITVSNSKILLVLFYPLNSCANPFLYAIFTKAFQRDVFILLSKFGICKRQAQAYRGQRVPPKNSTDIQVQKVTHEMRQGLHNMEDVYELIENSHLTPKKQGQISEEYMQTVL
Sequence of Estrogen receptor beta (Homo sapiens) (Q92731 whole entry, looked up): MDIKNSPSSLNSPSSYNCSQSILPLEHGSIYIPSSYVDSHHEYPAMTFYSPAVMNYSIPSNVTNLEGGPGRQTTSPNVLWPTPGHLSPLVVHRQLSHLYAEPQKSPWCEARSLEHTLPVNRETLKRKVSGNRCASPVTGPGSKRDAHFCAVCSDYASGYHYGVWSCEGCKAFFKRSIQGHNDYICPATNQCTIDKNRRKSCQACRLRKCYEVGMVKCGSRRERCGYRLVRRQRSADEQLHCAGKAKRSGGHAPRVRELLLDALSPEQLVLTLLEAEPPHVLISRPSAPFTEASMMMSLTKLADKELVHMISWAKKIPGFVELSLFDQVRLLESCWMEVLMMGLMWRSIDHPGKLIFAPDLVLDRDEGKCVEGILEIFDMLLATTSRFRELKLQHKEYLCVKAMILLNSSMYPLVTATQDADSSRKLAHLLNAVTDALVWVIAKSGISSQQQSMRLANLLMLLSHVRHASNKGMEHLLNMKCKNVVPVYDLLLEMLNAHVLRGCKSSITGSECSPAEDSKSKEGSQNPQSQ
Sequence of Progesterone receptor (Homo sapiens) (P06401 whole entry, looked up): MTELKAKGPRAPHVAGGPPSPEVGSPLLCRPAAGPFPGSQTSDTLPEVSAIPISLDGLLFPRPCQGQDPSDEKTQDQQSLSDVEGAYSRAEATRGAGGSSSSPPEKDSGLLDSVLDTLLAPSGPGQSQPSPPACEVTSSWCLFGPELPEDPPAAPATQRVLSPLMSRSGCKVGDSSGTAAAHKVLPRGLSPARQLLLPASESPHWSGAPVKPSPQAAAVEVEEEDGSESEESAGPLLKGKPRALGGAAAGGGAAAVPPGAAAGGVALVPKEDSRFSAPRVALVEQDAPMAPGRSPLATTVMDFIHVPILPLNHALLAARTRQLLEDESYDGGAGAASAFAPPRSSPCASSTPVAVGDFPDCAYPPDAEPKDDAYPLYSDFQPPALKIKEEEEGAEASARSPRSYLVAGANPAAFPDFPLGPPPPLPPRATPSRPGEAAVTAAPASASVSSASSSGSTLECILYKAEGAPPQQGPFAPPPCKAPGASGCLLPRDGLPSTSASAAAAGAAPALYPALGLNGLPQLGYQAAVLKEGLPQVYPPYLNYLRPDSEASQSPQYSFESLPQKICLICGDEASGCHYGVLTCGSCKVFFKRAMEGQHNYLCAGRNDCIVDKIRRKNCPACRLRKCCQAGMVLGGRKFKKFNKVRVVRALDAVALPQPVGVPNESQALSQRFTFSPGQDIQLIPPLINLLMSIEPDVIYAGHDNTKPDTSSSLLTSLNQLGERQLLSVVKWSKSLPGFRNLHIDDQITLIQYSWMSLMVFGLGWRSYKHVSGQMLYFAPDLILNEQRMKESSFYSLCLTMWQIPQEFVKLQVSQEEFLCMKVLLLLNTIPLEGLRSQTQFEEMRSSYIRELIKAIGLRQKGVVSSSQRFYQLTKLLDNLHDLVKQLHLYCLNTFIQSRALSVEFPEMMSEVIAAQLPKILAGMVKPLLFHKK
Sequence of Estrogen receptor (Homo sapiens) (P03372 whole entry, looked up): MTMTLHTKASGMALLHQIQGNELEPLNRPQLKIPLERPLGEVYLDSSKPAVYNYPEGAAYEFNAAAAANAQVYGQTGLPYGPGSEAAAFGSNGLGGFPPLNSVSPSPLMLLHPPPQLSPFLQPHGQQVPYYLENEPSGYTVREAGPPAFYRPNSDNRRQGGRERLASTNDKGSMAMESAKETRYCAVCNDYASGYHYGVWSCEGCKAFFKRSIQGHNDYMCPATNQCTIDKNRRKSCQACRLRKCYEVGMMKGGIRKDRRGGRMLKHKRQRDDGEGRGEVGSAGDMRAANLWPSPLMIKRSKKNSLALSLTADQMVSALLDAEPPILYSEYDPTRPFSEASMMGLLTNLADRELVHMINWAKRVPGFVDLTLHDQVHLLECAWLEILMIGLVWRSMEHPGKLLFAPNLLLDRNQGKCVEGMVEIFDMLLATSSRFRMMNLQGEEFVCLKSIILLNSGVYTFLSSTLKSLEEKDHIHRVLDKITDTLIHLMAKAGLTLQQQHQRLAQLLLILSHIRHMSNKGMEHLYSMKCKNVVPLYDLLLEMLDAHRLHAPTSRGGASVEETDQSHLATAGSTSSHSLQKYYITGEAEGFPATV
Sequence of Thyrotropin-releasing hormone receptor (Homo sapiens) (P34981 whole entry, looked up): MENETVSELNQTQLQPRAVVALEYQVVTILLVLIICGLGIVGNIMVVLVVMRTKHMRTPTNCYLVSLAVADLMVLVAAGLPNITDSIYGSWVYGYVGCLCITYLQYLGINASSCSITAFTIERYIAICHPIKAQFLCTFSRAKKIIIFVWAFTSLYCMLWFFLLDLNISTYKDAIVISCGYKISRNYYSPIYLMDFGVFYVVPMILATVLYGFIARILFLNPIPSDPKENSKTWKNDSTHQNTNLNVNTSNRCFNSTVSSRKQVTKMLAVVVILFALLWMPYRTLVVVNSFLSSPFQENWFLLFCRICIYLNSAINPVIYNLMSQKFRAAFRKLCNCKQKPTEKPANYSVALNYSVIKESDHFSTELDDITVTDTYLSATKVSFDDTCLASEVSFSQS

With `CC(=O)OCC(=O)[C@@]1(O)CCC2C3CCC4=CC(=O)CC[C@]4(C)C3[C@@H](O)C[C@@]21C` (some centres not stated), the result in test [1], in test [3], in [4], in [8], in [14] and in test [15] was inactive. The Potency result in test [2], in test [5], in [6], in test [7], in test [9] and in test [10] was “inactive” throughout. For the same molecule, the Potency entry in [11], in [12] and in test [13] was “inactive” in each case.
On to `CCN(Cc1ccncc1)C(=O)C(CO)c1ccccc1` (configuration not stated), for which the molecule was classed as inactive in [1], in test [3], in test [4], in test [8] and in test [14]. The Potency result in test [2], in [5], in test [7], in test [9], in test [10] and in test [16] was “inactive” each time. The Potency entry in test [17], in test [11], in test [12] and in test [13] was “inactive” in each case.
Regarding `CCOC(=O)CCC(C)=O`, the call in test [1], in test [4], in test [14] and in test [15] was inactive. Moreover, the Potency entry in [2], in [5], in test [6], in [7], in [18] and in [10] was “inactive” each time. In addition, the Potency result in [16], in [17], in [11], in test [12] and in test [13] was “inactive” in each case.
As for `CC(C)NCC(O)c1ccc(NS(C)(=O)=O)cc1` (configuration not stated), the outcome in test [1], in test [3], in test [4], in test [8], in [15] and in [19] was inactive. In addition, the Potency result in [2], in test [5], in test [6], in [7], in [9] and in test [10] was “inactive” in each case. For the same molecule, the Potency result in [17], in test [11], in test [12] and in test [13] was “inactive” throughout.
As to `C/C=C(\C)C#N`, the molecule was classed as inactive in test [1], in test [4], in [8] and in [14]. Moreover, the Potency result in [2], in [5], in test [6], in [7], in test [18] and in test [9] was “inactive” in each case. For the same molecule, the Potency result in [10], in test [16], in [17], in test [11], in [12] and in test [13] was “inactive” each time.
On to `CCC(C)S` (configuration not stated), for which the activity change in test [1] was -0.25% [at 3.27 µM]. Besides, the activity change, negative = inhibition in [2] was 17.6% [at 3.27 µM]; in [9], -0.487% [at 3.27 µM]; in [17], 8.27% [at 3.27 µM]. Further, the activation in test [3] is 0.578% [at 3.32 µM]; in test [16], -0.0244% [at 3.27 µM]; in [15], -0.527% [at 2.72 µM]. For the same molecule, the activity, negative = inhibition in test [4] was 9.7% [at 3.27 µM]; in [19] it was -1.08% [at 1.81 µM]. The activity change, negative = cytotoxicity was -0.314% [at 3.27 µM] in test [5]; 4.81% [at 3.32 µM] in test [6]; 6.44% [at 3.27 µM] in test [7]; 1.97% [at 3.27 µM] in test [10]; -5.62% [at 3.27 µM] in test [11]; 1.88% [at 3.27 µM] in test [12]. Besides, the activity change, negative = cytotoxicity in test [14] was 8.43% [at 2.72 µM]. Moreover, the cAMP activity change in test [8] was 0.879% [at 3.27 µM]. The viability change, negative = cytotoxic in test [13] is -5.42% [at 2.72 µM].
Take `CC/C=C\CC/C=C/C(OCC)OCC`: the molecule was called inactive in test [1], in test [3], in test [4], in test [8] and in test [15]. The Potency in test [2] was 27.3 µM (active). The Potency result in [5], in test [6], in [7], in test [9], in test [10] and in test [16] was “inactive” each time. The Potency entry in test [17], in [11], in test [12] and in test [13] was “inactive” in each case.
In the case of `COc1nc(N)nc2c1ncn2[C@@H]1O[C@H](CO)[C@@H](O)[C@@H]1O`, the call in [1], in test [3], in test [4], in test [8], in [14] and in test [15] was inactive. For the same molecule, the Potency result in test [2], in [5], in [6], in test [7], in test [9] and in test [10] was “inactive” throughout. Also, the Potency entry in [16], in test [17], in [11] and in test [13] was “inactive” throughout.
